Experimental data published in PubChem BioAssay.
Several values for one entry are separate records, joined by “and”; a condition that tells them apart may be missing. Equal entries are not always repeated. Results filed as inconclusive are left out. Activity calls are given as the source filed them. Cut-off read from the data, not from the text of the source, unless noted: active = inhibition above about 80%; inactive = the rest.

Columns and labels:
[1] = circadian clock period modulators, cell-based, LOPAC library, luminescence reporter (AID 2774; call rule not given here;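 note: values are relative to mean of DMSO wells on each plate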); conditions: circadian reporter cells, at 7 µM, actives lie on both sides
[2] = hESC survival regulators, cell-based (AID 493140; call rule not given here;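 note: cells exposed to compounds for four days before counting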); conditions: human embryonic stem cell survival screen; stronger effect = higher value
[3] = system: Hepatitis C virus NS3 helicase; test: HCV NS3 helicase inhibitors, primary screen, biochemical, fluorescence polarization, LOPAC1280 library (AID 687035; in the data active = inhibition above about 37%); conditions: Purified HCV NS3 helicase, Cy5-dT15 ssDNA binding fluorescence polarization; stronger effect = higher value; concentration not given here
[4] = Cy5 fluorescence quenching or enhancement artefacts, artefact control for HCV NS3 helicase inhibitor project, biochemical, LOPAC1280 (AID 687037; call rule not given here); conditions: Cy5-DNA-NS3h complex fluorescence interference counterscreen
[5] = phospholipid biosynthesis inhibitors in animal cells, primary screen, cell-based, LOPAC library, screen 4 (AID 1347384; call rule not given here); conditions: phospholipid biosynthesis inhibition screen, at 10 µM
[6] = biological target: Mitogen-activated protein kinase 7 (Homo sapiens) (UniProt Q13164); test: ERK5 transactivation activators in reporter cells, primary screen, cell-based, HTS (AID 1508626;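 active = luciferase signal above three times the same-plate solvent-only control wells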;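 note: luciferase driven by Gal4-ERK5 fusion binding five Gal4 sites before minimal TATA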); conditions: HeLa Gal4-ERK5 transactivation, 18 h, at 5 µM, stronger effect = higher value
Mitogen-activated protein kinase 7 (Homo sapiens), sequence (Q13164 whole entry, looked up, the tested form may be a part): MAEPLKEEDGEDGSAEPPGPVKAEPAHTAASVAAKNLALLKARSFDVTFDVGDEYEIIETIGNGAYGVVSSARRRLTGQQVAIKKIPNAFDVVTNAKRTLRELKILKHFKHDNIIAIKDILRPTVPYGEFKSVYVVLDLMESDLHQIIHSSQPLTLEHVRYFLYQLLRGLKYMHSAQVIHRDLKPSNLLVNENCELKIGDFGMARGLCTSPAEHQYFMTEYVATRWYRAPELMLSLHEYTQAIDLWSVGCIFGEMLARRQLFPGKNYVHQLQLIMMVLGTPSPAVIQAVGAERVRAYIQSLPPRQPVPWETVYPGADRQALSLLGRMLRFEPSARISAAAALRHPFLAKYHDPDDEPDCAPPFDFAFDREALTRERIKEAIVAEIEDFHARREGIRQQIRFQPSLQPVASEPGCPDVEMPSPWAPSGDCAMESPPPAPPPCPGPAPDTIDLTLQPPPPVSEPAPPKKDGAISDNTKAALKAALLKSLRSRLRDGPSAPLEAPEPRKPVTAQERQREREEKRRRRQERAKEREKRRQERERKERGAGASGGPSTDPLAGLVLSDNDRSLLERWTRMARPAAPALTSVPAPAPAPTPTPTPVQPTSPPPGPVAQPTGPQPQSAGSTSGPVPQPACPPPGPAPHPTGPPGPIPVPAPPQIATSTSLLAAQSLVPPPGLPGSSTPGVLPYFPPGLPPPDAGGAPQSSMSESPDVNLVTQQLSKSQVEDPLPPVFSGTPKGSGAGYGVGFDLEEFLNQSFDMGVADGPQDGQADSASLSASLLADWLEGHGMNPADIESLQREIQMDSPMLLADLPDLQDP

[7] = growth inhibition of DIPG glioma cells, dose response, cell-based, SU-DIPG-IV, MIPE4.0, CellTiter-Glo, qHTS (AID 1347063; cut-off not given, nearly all actives have AC50 up to about 30 µM;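 note: compound exposure lasted 48 hours before the viability readout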); conditions: SU-DIPG-IV viability, CellTiter-Glo ATP luminescence
[8] = growth inhibition of DIPG glioma cells, dose response, cell-based, SU-DIPG-XIII, MIPE5.0, CellTiter-Glo, qHTS (AID 1347064; cut-off not given, nearly all actives have AC50 up to about 23 µM); conditions: SU-DIPG-XIII viability, CellTiter-Glo ATP luminescence
[9] = SU-DIPG-VI glioma cell viability, MIPE4.0 library, CellTiter-Glo luminescence, qHTS (AID 1347066; cut-off not given, nearly all actives have AC50 up to about 30 µM;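 note: cells exposed to compound for 48 hours before readout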); conditions: CellTiter-Glo ATP luminescence
[10] = JHH-DIPG-1 glioma cell viability, MIPE5.0 library, CellTiter-Glo luminescence, qHTS (AID 1347067; cut-off not given, nearly all actives have AC50 up to about 26 µM;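 note: cells exposed to compound for 48 hours before readout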); conditions: JHH-DIPG-1 glioma viability, CellTiter-Glo ATP luminescence
[11] = LFS_MB_P medulloblastoma growth inhibition, cell-based, chromothripsis tumors, cisplatin or BGB combos (AID 1671449); conditions: LFS_MB_P medulloblastoma cells;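 note: cells exposed for 96 hours; 0% = vehicle DMSO and 100% = killing by high DMSO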
[12] = HDN33 neuroblastoma growth inhibition, cell-based, chromothripsis tumors, cisplatin or BGB combos (AID 1671450); conditions: HDN33 neuroblastoma cells, stronger effect = higher value;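 note: cells exposed to compound for four days; 0% = vehicle DMSO and 100% = cell killing by high DMSO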
[13] = ICB984 medulloblastoma cell growth inhibition, synergistic combos for chromothripsis tumors, cisplatin or BGB combos (AID 1671451; call rule not given here;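 note: cells exposed for 96 hours before readout; 0% = vehicle DMSO and 100% = killing by high DMSO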); conditions: ICB984 medulloblastoma cells, drug combinations, stronger effect = higher value
[14] = HTB85 osteosarcoma cell growth inhibition, synergistic combos for chromothripsis tumors, BGB or cisplatin IC20 combos (AID 1671453); conditions: HTB85 osteosarcoma cells, drug combinations, stronger effect = higher value;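 note: cells exposed for 96 hours before readout; 0% = vehicle DMSO and 100% = high DMSO killing control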
[15] = MDA-MB-436 breast carcinoma cell growth inhibition, synergistic combos for chromothripsis tumors, BGB or cisplatin combos (AID 1671458; call rule not given here;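 note: cells exposed for 96 hours; 0% = vehicle DMSO and 100% = killing by high DMSO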); conditions: MDA-MB-436 breast carcinoma growth inhibition, drug combinations, stronger effect = higher value
[16] = growth inhibition of BT084 medulloblastoma cells, cell-based, ICGC_MB145, cisplatin and BGB IC40 combos (AID 1671461); conditions: drug combinations, stronger effect = higher value;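 note: cells exposed to drugs for 96 hours; 0% = vehicle DMSO and 100% = high DMSO full killing control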
[17] = growth inhibition of RCMB18 medulloblastoma cells, cell-based, cisplatin and BGB IC40 combos (AID 1671462); conditions: stronger effect = higher value;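 note: cells exposed to compound for four days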
[18] = growth inhibition of CRL1545 osteosarcoma cells, cell-based, cisplatin and BGB IC20 combos (AID 1671464); conditions: stronger effect = higher value;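 note: cells exposed to compound for 96 hours before readout; 0% = vehicle DMSO and 100% = high DMSO killing control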
[19] = modifiers of HSF1 nuclear foci, imaging, Selleck Cancer Library (AID 1347162; in the data active = plate-normalised HSF1 focus index below about 0.46); conditions: human cells, at 10 µM; SSMD: measured here: HSF1 foci SSMD mean; cell count: measured here: cell number; plate-normalised HSF1 focus index: stronger effect = lower value
[20] = at 0.5 µM, stronger effect = higher value
[21] = measured here: combination with BGB IC20, at 0.005 µM
[22] = measured here: combination with BGB IC40, at 0.005 µM
[23] = measured here: combination with BGB IC40, at 0.05 µM
[24] = measured here: combination with cisplatin, at 0.5 µM, stronger effect = higher value
[25] = measured here: combination with cisplatin, at 5 µM, stronger effect = higher value
[26] = measured here: with BGB IC20 combination, at 0.5 µM
[27] = measured here: with cisplatin IC20 combination, at 0.5 µM
[28] = measured here: 5 uM single agent, at 5 µM
[29] = measured here: with BGB IC20, at 0.5 µM
[30] = measured here: with BGB IC20, at 5 µM
[31] = measured here: with cisplatin IC20, at 0.5 µM
[32] = measured here: with cisplatin IC20, at 5 µM
[33] = measured here: BGB combination, at 0.5 µM
[34] = measured here: BGB combination, at 5 µM
[35] = measured here: cisplatin combination, at 0.5 µM
[36] = measured here: cisplatin combination, at 5 µM
[37] = cisplatin combination, at 0.5 µM
[38] = measured here: BGB IC40 combination 0.05 uM, at 0.05 µM
[39] = measured here: BGB IC40 combination, at 0.05 µM
[40] = measured here: combination with cisplatin, at 0.5 µM

With `C[N+](C)(C)CCCCCCCCCC[N+](C)(C)C` the period change [1] was 0.03 h (inactive), the survival [2] was 4 (inactive) and the inhibition [3] was 2% (inactive). The fluorescence ratio (interference) [4] was 1 (inactive), the outcome [5] was “inactive” and the luciferase signal [6] was 60 AU (inactive).

With `Nc1ncn([C@H]2C[C@H](O)[C@@H](CO)O2)c(=O)n1` the outcome [7] was “inactive”, the outcome [8] was “inactive” and the outcome [9] was “inactive”. The outcome [10] was “inactive”, the inhibition [11, 20] was 6.06% (inactive) and the inhibition [11, 21] was -1.4%. The inhibition [11, 22] was -3.75%, the inhibition [11, 23] was -40.3% and the inhibition [11, 24] was 19.6%. For the same compound, the inhibition [11, 25] was 18%, the inhibition ([12]; BGB combo, at 5 µM) was 50.3% and the inhibition ([12]; at 0.5 µM) was 24.3% (inactive). For the same compound, the inhibition ([12]; cisplatin combo, at 5 µM) was 54.4%, the inhibition [12, 26] was 30.2% and the inhibition [12, 27] was 11.6%. The inhibition ([12]; single agent, at 5 µM) was 52.1%, the inhibition ([13]; BGB IC20 combo, at 0.005 µM) was -3.18% and the inhibition ([13]; BGB IC40 combo, at 0.005 µM) was -34%. For the same compound, the inhibition ([13]; BGB IC40 combo, at 0.05 µM) was -19.3%, the inhibition ([13]; at 0.5 µM) was -18% (inactive) and the inhibition ([13]; cisplatin combo, at 0.05 µM) was -23.6%. It also gave an inhibition ([13]; cisplatin combo, at 0.5 µM) of -14.1%, an inhibition ([13]; cisplatin combo, at 5 µM) of -50.9% and an inhibition [13, 28] of -6.92%. The inhibition ([14]; at 0.5 µM) was 3.38% (inactive), the inhibition [14, 29] was 2.59% and the inhibition [14, 30] was 19.3%. It also gave an inhibition [14, 31] of -6.21%, an inhibition [14, 32] of 27.4% and an inhibition ([14]; single agent, at 5 µM) of 40.2%. The inhibition ([15]; at 0.5 µM) was 17.4% (inactive), the inhibition [15, 33] was 28.5% and the inhibition [15, 34] was 26.2%. The inhibition [15, 35] was 6.25%, the inhibition [15, 36] was 4.64% and the inhibition ([16]; at 0.5 µM) was -3.99% (inactive). It also gave an inhibition [16, 37] of -10.2%, an inhibition ([16]; cisplatin combination, at 5 µM) of 16.2% and an inhibition [16, 38] of -0.777%. The inhibition ([16]; single agent, at 5 µM) was -11.6%, the inhibition ([17]; at 0.5 µM) was -2.53% (inactive) and the inhibition ([17]; cisplatin combo, at 5 µM) was -31%. It also gave an inhibition [17, 39] of 7.83%, an inhibition [17, 40] of -5.57% and an inhibition ([17]; single agent, at 5 µM) of 7.32%. The inhibition ([18]; at 0.5 µM) was -20.4% (inactive), the inhibition [18, 26] was -0.059% and the inhibition [18, 27] was -32.7%. It also gave an inhibition ([18]; single agent, at 0.05 µM) of -13.4% and an inhibition ([18]; single agent, at 5 µM) of 5.37%.

With `O=C1OC2(c3ccc(O)cc3Oc3cc(O)ccc32)c2ccccc21` the luciferase signal [6] was 52 AU (inactive).

For `CCN(CC)CCOc1ccc2c(c1)C(=O)c1cc(OCCN(CC)CC)ccc1-2`, the luciferase signal [6] was 108 AU (inactive).

For `NCCNCCNCCN`, the luciferase signal [6] was 64 AU (inactive).

In the case of `CCCCCCCCCCOc1cc2c(=O)c(C(=O)OCC)c[nH]c2cc1OCC`, the luciferase signal [6] is reported as 44 AU (inactive).

For `CNCc1ccccc1`, the luciferase signal [6] was 56 AU (inactive).

With `Nc1nc(Cl)nc2c1ncn2[C@@H]1O[C@H](CO)[C@@H](O)[C@@H]1F` the AC50 [7] was 0.0332 µM (active), the SSMD [19] was -4.45 and the cell count [19] was 7490. For the same compound, the plate-normalised HSF1 focus index [19] was 0.84 (inactive), the inhibition [11, 20] was -3.9% (inactive) and -14.3% (inactive) and the inhibition [11, 21] was -8.83% and 6.96%. For the same compound, the inhibition [11, 22] was -20.3% and 1.78%, the inhibition [11, 23] was -15.7% and -36.2% and the inhibition [11, 24] was -5.98% and 57.4%. For the same compound, the inhibition [11, 25] was 71.4% and 96.1%, the inhibition ([12]; BGB combo, at 5 µM) was 93.3% and 87.1% and the inhibition ([12]; at 0.5 µM) was 73.2% (inactive) and 66.1% (inactive). The inhibition ([12]; cisplatin combo, at 5 µM) was 95.5% and 89.7%, the inhibition [12, 26] was 77.5% and 72.5% and the inhibition [12, 27] was 73.9% and 60.5%. For the same compound, the inhibition ([12]; single agent, at 5 µM) was 90.8% and 89.8%, the inhibition ([13]; BGB IC20 combo, at 0.005 µM) was -17.9% and 1.1% and the inhibition ([13]; BGB IC40 combo, at 0.005 µM) was -37% and -3.72%. The inhibition ([13]; BGB IC40 combo, at 0.05 µM) was 35.1% and 25%, the inhibition ([13]; at 0.5 µM) was -24.6% (inactive) and -23.6% (inactive) and the inhibition ([13]; cisplatin combo, at 0.05 µM) was 35.1% and 22.3%. The inhibition ([13]; cisplatin combo, at 0.5 µM) was -35.6% and 1.18%, the inhibition ([13]; cisplatin combo, at 5 µM) was 0.299% and -46.4% and the inhibition [13, 28] was -18.8% and -11.5%. The inhibition ([14]; at 0.5 µM) was 75.4% (inactive) and 77.9% (inactive), the inhibition [14, 29] was 66.7% and 73.9% and the inhibition [14, 30] was 95.1% and 90.7%. The inhibition [14, 31] was 78% and 76.7%, the inhibition [14, 32] was 97.1% and 95.9% and the inhibition ([14]; single agent, at 5 µM) was 96.4%. The inhibition ([15]; at 0.5 µM) was 45.3% (inactive) and 53.2% (inactive), the inhibition [15, 33] was 39.5% and 52% and the inhibition [15, 34] was 65.6% and 67.5%. The inhibition [15, 35] was 40.6% and 46.8%, the inhibition [15, 36] was 87% and 90.6% and the inhibition ([16]; at 0.5 µM) was 25.8% (inactive) and 24.8% (inactive). For the same compound, the inhibition [16, 37] was 61.9% and 62.5%, the inhibition ([16]; cisplatin combination, at 5 µM) was 70.1% and 80% and the inhibition [16, 38] was -13.2% and 17.9%. The inhibition ([16]; single agent, at 5 µM) was -3.16% and -6.18%, the inhibition ([17]; at 0.5 µM) was 16.9% (inactive) and 18.5% (inactive) and the inhibition ([17]; cisplatin combo, at 5 µM) was 84.3% and 94.2%. For the same compound, the inhibition [17, 39] was -16.1% and -7.68%, the inhibition [17, 40] was 83.1% and 66% and the inhibition ([17]; single agent, at 5 µM) was 9.06% and 45.4%. The inhibition ([18]; at 0.5 µM) was 7.42% (inactive) and 10.4% (inactive), the inhibition [18, 26] was 24% and 34.6% and the inhibition [18, 27] was -0.869% and -3.42%. The inhibition ([18]; single agent, at 0.05 µM) was 30.6% and -23.9% and the inhibition ([18]; single agent, at 5 µM) was 97.1% and 92.1%.

In the case of `C[C@@]12C(=O)OC(=O)[C@]1(C)C1CCC2O1`, the survival [2] is reported as 0.417 (inactive).

With `CC(O)(P(=O)(O)O)P(=O)(O)O` the survival [2] was 4.67 (inactive) and the luciferase signal [6] was 48 AU (inactive).
